The source of these data is paper PMC7862700, “An all-to-all approach to the identification of sequence-specific readers for epigenetic DNA modifications on cytosine”.

Holding throughout (test): DAPPL (digital affinity profiling via proximity ligation, sequencing); 10 mM Tris-HCl pH 7.5, 50 mM NaCl, 1 mM DTT, 4% glycerol, room temperature, 30 min; GST-TFs on glutathione beads, 16-mer random dsDNA library, 0.1% formaldehyde crosslink after washing; high values mean tight binding
Common to all, as to conditions: protein: recombinant; tags: N-terminal GST; dsDNA, one strand shown

One assay has as its target T1, FLI1 (Homo sapiens, UniProt Q01543 1-452).
T1 sequence: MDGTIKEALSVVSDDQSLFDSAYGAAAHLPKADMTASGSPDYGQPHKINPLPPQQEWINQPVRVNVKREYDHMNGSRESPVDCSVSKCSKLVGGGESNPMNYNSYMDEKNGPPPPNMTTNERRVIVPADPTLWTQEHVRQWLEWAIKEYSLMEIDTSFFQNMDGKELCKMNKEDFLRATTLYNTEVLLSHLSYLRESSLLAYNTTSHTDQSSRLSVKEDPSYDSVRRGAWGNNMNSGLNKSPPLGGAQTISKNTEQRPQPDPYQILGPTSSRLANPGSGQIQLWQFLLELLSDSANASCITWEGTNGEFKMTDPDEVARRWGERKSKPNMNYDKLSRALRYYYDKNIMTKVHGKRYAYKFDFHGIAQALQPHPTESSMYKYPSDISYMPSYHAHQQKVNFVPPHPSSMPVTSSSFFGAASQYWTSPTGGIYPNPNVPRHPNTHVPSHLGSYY
In short, it runs like this: (§1)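 Sequencing on an Illumina NextSeq500 followed washing, crosslinking with 0.1% formaldehyde, proximity ligation (BsaI/T4 ligase, 1 h, 37 °C) and PCR amplification of pools that had been incubated for 30 min at room temperature with 200 nmole of a random double-stranded 16-mer DNA library in Tris/NaCl/DTT/glycerol buffer. Each pool held DNA-barcoded human transcription factors, expressed in yeast as GST fusions and captured on glutathione beads, plus a tag-only sample. Binding signal is a hexamer's read frequency for a factor divided by its frequency in the tag-only sample.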

The next assay concerns the target T2, ELK1 (Homo sapiens, UniProt P19419 1-428).
T2 sequence: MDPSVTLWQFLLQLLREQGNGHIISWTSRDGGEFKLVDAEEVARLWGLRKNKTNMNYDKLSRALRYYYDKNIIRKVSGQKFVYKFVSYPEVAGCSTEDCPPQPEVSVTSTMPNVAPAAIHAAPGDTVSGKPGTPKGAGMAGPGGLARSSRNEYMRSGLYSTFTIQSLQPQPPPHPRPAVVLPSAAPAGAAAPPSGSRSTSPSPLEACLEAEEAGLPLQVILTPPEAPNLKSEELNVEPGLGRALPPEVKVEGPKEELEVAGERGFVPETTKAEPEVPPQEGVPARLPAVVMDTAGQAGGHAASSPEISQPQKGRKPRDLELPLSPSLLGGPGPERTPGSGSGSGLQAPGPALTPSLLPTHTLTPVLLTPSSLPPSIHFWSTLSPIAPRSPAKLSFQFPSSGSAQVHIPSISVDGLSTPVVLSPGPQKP
In short, it runs like this:
as §1

The next assay has as its target T3, GABPA (Homo sapiens, UniProt Q06546 1-454).
T3 sequence: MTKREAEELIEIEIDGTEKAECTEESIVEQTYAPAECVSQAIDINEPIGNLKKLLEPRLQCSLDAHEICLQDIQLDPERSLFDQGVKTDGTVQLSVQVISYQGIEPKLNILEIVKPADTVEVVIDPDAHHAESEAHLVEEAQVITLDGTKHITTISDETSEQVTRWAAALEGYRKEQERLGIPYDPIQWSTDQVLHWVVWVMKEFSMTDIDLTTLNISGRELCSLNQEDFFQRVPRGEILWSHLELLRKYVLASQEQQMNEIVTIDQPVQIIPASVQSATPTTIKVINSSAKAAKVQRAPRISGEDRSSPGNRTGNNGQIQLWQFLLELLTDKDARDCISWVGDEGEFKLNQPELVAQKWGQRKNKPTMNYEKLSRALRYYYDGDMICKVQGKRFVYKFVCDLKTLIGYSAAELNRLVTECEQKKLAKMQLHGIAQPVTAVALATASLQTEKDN
In short, it runs like this: as §1

For the next assay, the target named is T4, ERG (Homo sapiens, UniProt P11308 1-479).
T4 sequence: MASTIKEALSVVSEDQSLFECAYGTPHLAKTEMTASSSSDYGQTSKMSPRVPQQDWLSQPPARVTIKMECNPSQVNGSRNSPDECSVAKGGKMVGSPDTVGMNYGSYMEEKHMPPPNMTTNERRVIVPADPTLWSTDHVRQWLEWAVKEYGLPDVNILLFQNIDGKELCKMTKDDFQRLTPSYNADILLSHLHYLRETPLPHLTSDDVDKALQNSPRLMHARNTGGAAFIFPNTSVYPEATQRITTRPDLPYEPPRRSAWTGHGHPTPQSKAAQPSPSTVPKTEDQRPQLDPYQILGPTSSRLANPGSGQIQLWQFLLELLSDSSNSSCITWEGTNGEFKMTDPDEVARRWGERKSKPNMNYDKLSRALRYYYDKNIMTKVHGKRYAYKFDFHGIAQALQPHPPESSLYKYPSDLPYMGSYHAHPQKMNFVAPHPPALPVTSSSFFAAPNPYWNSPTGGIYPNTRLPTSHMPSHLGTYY
In short, it runs like this: as §1

The target of the next assay is ELF1 (Homo sapiens, UniProt P32519 1-619). In short, it runs like this: as §1
Chain of ELF1 (P32519 whole entry): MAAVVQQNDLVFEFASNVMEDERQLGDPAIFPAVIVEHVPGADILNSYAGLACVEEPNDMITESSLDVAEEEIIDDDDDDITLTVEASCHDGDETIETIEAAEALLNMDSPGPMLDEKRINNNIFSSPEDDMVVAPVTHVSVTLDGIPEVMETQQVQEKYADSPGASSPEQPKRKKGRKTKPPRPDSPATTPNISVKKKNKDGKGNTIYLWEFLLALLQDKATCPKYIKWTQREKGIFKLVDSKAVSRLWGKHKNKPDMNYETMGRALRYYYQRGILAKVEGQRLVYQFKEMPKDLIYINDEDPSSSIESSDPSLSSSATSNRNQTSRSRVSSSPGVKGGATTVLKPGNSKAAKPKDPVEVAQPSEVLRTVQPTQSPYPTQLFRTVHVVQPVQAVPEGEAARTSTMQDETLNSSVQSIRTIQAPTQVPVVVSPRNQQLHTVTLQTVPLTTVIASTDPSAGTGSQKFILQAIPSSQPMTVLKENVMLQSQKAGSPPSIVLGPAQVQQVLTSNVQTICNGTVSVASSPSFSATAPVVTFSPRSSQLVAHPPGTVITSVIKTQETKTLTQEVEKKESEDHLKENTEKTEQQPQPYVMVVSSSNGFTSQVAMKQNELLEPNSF
The next assay deals with T5, EHF (Homo sapiens, UniProt Q9NZC4 1-300).
T5 sequence: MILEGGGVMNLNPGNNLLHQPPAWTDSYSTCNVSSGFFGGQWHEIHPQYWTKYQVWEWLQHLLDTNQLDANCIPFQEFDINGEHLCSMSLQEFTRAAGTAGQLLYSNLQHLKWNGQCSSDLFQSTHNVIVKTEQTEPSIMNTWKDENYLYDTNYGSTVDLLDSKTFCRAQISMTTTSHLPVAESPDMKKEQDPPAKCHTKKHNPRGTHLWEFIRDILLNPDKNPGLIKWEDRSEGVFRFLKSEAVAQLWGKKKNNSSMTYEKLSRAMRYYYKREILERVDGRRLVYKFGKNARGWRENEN
In short, it runs like this: as §1

Another assay deals with SPI1 (Homo sapiens, UniProt P17947 1-270). In short, it runs like this:
as §1

For a further assay, the target named is SPIB (Homo sapiens, UniProt Q01892 1-262). In short, it runs like this: as §1
Chain of SPIB (Q01892 whole entry): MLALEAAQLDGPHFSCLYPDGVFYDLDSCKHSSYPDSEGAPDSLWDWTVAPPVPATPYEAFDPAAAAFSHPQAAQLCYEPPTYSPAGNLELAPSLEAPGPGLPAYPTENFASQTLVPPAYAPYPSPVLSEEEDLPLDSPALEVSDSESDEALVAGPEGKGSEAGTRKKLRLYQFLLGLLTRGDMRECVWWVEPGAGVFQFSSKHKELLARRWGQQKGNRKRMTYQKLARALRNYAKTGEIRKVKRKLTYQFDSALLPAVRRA
The next assay deals with T6, ELK3 (Homo sapiens, UniProt P41970 1-407).
T6 sequence: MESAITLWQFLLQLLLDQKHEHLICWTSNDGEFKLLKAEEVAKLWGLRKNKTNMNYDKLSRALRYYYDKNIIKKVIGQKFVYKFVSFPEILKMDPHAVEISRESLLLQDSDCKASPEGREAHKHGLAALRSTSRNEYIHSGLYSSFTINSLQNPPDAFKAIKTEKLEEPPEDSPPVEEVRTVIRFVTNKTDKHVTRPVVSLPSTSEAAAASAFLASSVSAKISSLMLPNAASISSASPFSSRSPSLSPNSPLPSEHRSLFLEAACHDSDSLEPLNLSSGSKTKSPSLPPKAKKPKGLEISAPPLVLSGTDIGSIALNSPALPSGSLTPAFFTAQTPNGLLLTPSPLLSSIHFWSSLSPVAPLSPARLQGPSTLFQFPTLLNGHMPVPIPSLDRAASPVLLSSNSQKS
In short, it runs like this: as §1

For the sequence AATTAT, the binding signal with FLI1 was 1.24 fold enrichment (6-mer frequency, TF over GST control); with ELK1, 1.25 fold enrichment (6-mer frequency, TF over GST control); in the assay with GABPA it was 1.2 fold enrichment (6-mer frequency, TF over GST control); with ERG it was 1.26 fold enrichment (6-mer frequency, TF over GST control); with ELF1, 1.22 fold enrichment (6-mer frequency, TF over GST control); with EHF, 1.23 fold enrichment (6-mer frequency, TF over GST control). Also, the binding signal in the assay with SPI1 was 1.18 fold enrichment (6-mer frequency, TF over GST control); with SPIB, 1.23 fold enrichment (6-mer frequency, TF over GST control); with ELK3 it was 1.25 fold enrichment (6-mer frequency, TF over GST control).

CTGTAC: the binding signal in the assay with FLI1 was 1.28 fold enrichment (6-mer frequency, TF over GST control); with ELK1, 1.31 fold enrichment (6-mer frequency, TF over GST control); with GABPA, 1.23 fold enrichment (6-mer frequency, TF over GST control); in the assay with ERG it was 1.39 fold enrichment (6-mer frequency, TF over GST control); with ELF1, 1.38 fold enrichment (6-mer frequency, TF over GST control); in the assay with EHF, 1.33 fold enrichment (6-mer frequency, TF over GST control). In addition, the binding signal was 1.4 fold enrichment (6-mer frequency, TF over GST control) with SPI1; 1.3 fold enrichment (6-mer frequency, TF over GST control) in the assay with SPIB; 1.24 fold enrichment (6-mer frequency, TF over GST control) with ELK3.

With TTCGTC, the binding signal in the assay with FLI1 is 1.36 fold enrichment (6-mer frequency, TF over GST control); in the assay with ELK1 it was 1.33 fold enrichment (6-mer frequency, TF over GST control); in the assay with GABPA, 1.33 fold enrichment (6-mer frequency, TF over GST control); with ERG it was 1.23 fold enrichment (6-mer frequency, TF over GST control); with ELF1, 1.32 fold enrichment (6-mer frequency, TF over GST control); in the assay with EHF, 1.27 fold enrichment (6-mer frequency, TF over GST control). The binding signal with SPI1 was 1.29 fold enrichment (6-mer frequency, TF over GST control); with SPIB it was 1.27 fold enrichment (6-mer frequency, TF over GST control); with ELK3, 1.22 fold enrichment (6-mer frequency, TF over GST control).

Turning to ACCAAT, the binding signal in the assay with FLI1 was 1.35 fold enrichment (6-mer frequency, TF over GST control); with ELK1, 1.34 fold enrichment (6-mer frequency, TF over GST control); with GABPA it was 1.4 fold enrichment (6-mer frequency, TF over GST control); with ERG, 1.29 fold enrichment (6-mer frequency, TF over GST control); with ELF1, 1.34 fold enrichment (6-mer frequency, TF over GST control); with EHF, 1.28 fold enrichment (6-mer frequency, TF over GST control). The binding signal is 1.3 fold enrichment (6-mer frequency, TF over GST control) with SPI1; 1.35 fold enrichment (6-mer frequency, TF over GST control) with SPIB; 1.34 fold enrichment (6-mer frequency, TF over GST control) in the assay with ELK3.

For TAATCT, the binding signal in the assay with FLI1 is 1.39 fold enrichment (6-mer frequency, TF over GST control); in the assay with ELK1, 1.34 fold enrichment (6-mer frequency, TF over GST control); with GABPA it was 1.33 fold enrichment (6-mer frequency, TF over GST control); with ERG it was 1.38 fold enrichment (6-mer frequency, TF over GST control); with ELF1, 1.4 fold enrichment (6-mer frequency, TF over GST control); with EHF it was 1.44 fold enrichment (6-mer frequency, TF over GST control). In addition, the binding signal in the assay with SPI1 is 1.33 fold enrichment (6-mer frequency, TF over GST control); with SPIB, 1.4 fold enrichment (6-mer frequency, TF over GST control); with ELK3, 1.46 fold enrichment (6-mer frequency, TF over GST control).

With TCCGGC, the binding signal is 2.29 fold enrichment (6-mer frequency, TF over GST control) with FLI1; 2.4 fold enrichment (6-mer frequency, TF over GST control) in the assay with ELK1; 2.12 fold enrichment (6-mer frequency, TF over GST control) with GABPA; 2.58 fold enrichment (6-mer frequency, TF over GST control) with ERG; 2 fold enrichment (6-mer frequency, TF over GST control) with ELF1; 2.18 fold enrichment (6-mer frequency, TF over GST control) in the assay with EHF. The binding signal with SPI1 was 2.19 fold enrichment (6-mer frequency, TF over GST control); with SPIB, 2.42 fold enrichment (6-mer frequency, TF over GST control); with ELK3 it was 2.45 fold enrichment (6-mer frequency, TF over GST control).

ATTTAC: the binding signal with FLI1 was 1.22 fold enrichment (6-mer frequency, TF over GST control); with ELK1, 1.29 fold enrichment (6-mer frequency, TF over GST control); in the assay with GABPA it was 1.23 fold enrichment (6-mer frequency, TF over GST control); with ERG, 1.27 fold enrichment (6-mer frequency, TF over GST control); with ELF1, 1.28 fold enrichment (6-mer frequency, TF over GST control); with EHF it was 1.33 fold enrichment (6-mer frequency, TF over GST control). The binding signal with SPI1 is 1.28 fold enrichment (6-mer frequency, TF over GST control); with SPIB, 1.23 fold enrichment (6-mer frequency, TF over GST control); with ELK3, 1.21 fold enrichment (6-mer frequency, TF over GST control).

Turning to CCTTAC, the binding signal with FLI1 was 1.31 fold enrichment (6-mer frequency, TF over GST control); with ELK1, 1.35 fold enrichment (6-mer frequency, TF over GST control); in the assay with GABPA, 1.37 fold enrichment (6-mer frequency, TF over GST control); in the assay with ERG, 1.31 fold enrichment (6-mer frequency, TF over GST control); in the assay with ELF1, 1.34 fold enrichment (6-mer frequency, TF over GST control); with EHF it was 1.28 fold enrichment (6-mer frequency, TF over GST control). In addition, the binding signal is 1.28 fold enrichment (6-mer frequency, TF over GST control) with SPI1; 1.33 fold enrichment (6-mer frequency, TF over GST control) in the assay with SPIB; 1.22 fold enrichment (6-mer frequency, TF over GST control) with ELK3.
